This is an account of results in PubChem BioAssay (EPA / NIEHS).

Inconclusive results are not listed. Activity calls are given as the source filed them. The calls were made as follows, unless noted: active = hit-call score of the fitted dose curve at least 0.9, where 1 is the maximum; inconclusive = response in the unintended direction; inactive = score below 0.9.

As a reminder, the AC50 is the midpoint of the concentration-response curve, whichever way the signal moves.

Assay [1] in a line: Tanguay_ZF_120hpf_PFIN_legacy: (Legacy) Oregon State University Tanguay Lab 120 Hour Post-fertilization zebrafish Assay for Pectoral Fin Malformation (AID 2283648).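 Also: each larva judged yes or no for fin defect by brightfield with dead larvae skipped.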 In a few lines: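 Tropical 5D wild-type embryos, dechorionated with pronase at 4 hpf, were placed singly in wells at 6 hpf and statically exposed until 120 hpf at 28C, sealed and dark, with 0.64% (vol/vol) final DMSO; pectoral fin malformation scored present/absent.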

Assay [2] in a line: Tanguay_ZF_120hpf_CFIN_legacy: (Legacy) Oregon State University Tanguay Lab 120 Hour Post-fertilization zebrafish Assay for Caudal Fin Malformation (AID 2283649). In a few lines:
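Embryos were collected from Tropical 5D wild-type adults and dechorionated at 4 hpf. At 6 hpf each was exposed, one per well, at 0.64% DMSO and 28C. At 120 hpf fin morphology was scored; dead embryos were excluded.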

Assay [3] in a line: Tanguay_ZF_120hpf_PIG_legacy: (Legacy) Oregon State University Tanguay Lab 120 Hour Post-fertilization zebrafish Assay for Pigmentation Malformation (AID 2283650). In a few lines: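 Tropical 5D wild-type zebrafish embryos, dechorionated with pronase at 4 hpf, were exposed singly from 6 hpf to 120 hpf statically at 28C in sealed, dark plates with 0.64% DMSO; pigmentation scored present/absent by brightfield microscopy, fitted against DMSO.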

Assay [4] is described as follows: Tanguay_ZF_120hpf_CIRC_legacy: (Legacy) Oregon State University Tanguay Lab 120 Hour Post-fertilization zebrafish Assay for Circulatory Malformation (AID 2283651). In a few lines:
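Using wild-type Tropical 5D zebrafish, we exposed dechorionated embryos from 6 to 120 hpf in embryo medium with 0.64% DMSO. Circulatory defects were scored as present or absent; 5uM trimethyltin chloride served as positive control.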

A short description of assay [5]: Tanguay_ZF_120hpf_SWIM_legacy: (Legacy) Oregon State University Tanguay Lab 120 Hour Post-fertilization zebrafish Assay for Swim Bladder Malformation (AID 2283654).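 Also: swim bladder malformation in each larva scored yes or no under brightfield.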 In a few lines:
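Dechorionated Tropical 5D wild-type embryos, placed singly from 6 hpf, were statically exposed at 28C to 120 hpf with 0.64% DMSO final; swim bladder malformation was scored present/absent by brightfield microscopy, gain of signal relative to DMSO controls.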

The nature of assay [6]: Tanguay_ZF_120hpf_TRUN_legacy: (Legacy) Oregon State University Tanguay Lab 120 Hour Post-fertilization zebrafish Assay for Truncated Body (AID 2283655). In a few lines: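 5D wild-type larvae; pronase dechorionation; static exposure 6→120 hpf, 28C; DMSO 0.64% final; 5uM trimethyltin chloride positive control. Readout: presence/absence of truncated body, analyzed relative to DMSO.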

Assay [7] in a line: Tanguay_ZF_120hpf_NC_legacy: (Legacy) Oregon State University Tanguay Lab 120 Hour Post-fertilization zebrafish Assay for Notochord and Tail Malformation (AID 2283656). In a few lines: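 Dechorionated 5D zebrafish, 1/well from 6 hpf; static exposure to 120 hpf, 28C, sealed, dark; final DMSO 0.64% v/v. NC scored binary (present/absent); dead embryos not scored. Fit vs DMSO baseline, gain direction.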

The test system of assay [8] is Thyroperoxidase (TPO), gene 54314. The experiment in a line: CCTE_Simmons_AUR_rTPO: CCTE's Amplex UltraRed Assay for Thyroperoxidase (TPO) Inhibition, Simmons Lab (AID 2283662).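 Also: potency for loss of signal meaning inhibition of peroxidase activity.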 In a few lines:
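Rat thyroid microsomes (5 ug protein) with 25 uM Amplex UltraRed and 300 uM H2O2 in 200 mM phosphate buffer, 30 min at 37C in dark; fluorescence 544/590 nm. Eight concentrations, 5 nM–87.5 uM final, 0.5% DMSO, triplicate biological replicates.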

A short description of assay [9]: CCTE_Simmons_CellTiterGLO_HEK293T: Viability Assessment in CCTE's Assays for Thyroperoxidase (TPO) Inhibition, Simmons Lab (AID 2283665).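 As to AC50: cells exposed to compound for 24 h before readout; actives reduce ATP signal below DMSO vehicle meaning cytotoxicity.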 In a few lines:
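Cytotoxicity counter-screen: human HEK293T cells in low-serum (1% FBS) medium receive test chemical, 5 nM to 87.5 uM final, for 24 h; ATP is quantified by luciferase luminescence.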
(Cellular ATP, detected with luciferase, serves as a proxy for viable cell number.)

A short description of assay [10]: Tanguay_ZF_120hpf_TR_legacy: (Legacy) Oregon State University Tanguay Lab 120 Hour Post-fertilization zebrafish Assay for Touch Response (AID 2283667). In a few lines: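 Tropical 5D wild-type zebrafish embryos were exposed statically in sealed, foil-covered plates at 28C until 120 hpf, with 0.64% (vol/vol) final DMSO. Touch response was scored as present or absent; embryos that died were not scored.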

A short description of assay [11]: CCTE_Padilla_ZF_144hpf_TERATOSCORE: (Legacy) CCTE's 144 Hour Post-fertilization zebrafish Assay Teratoscore, Padilla Lab (AID 2283679; active = hit-call score of the fitted dose curve at least 0.9, where 1 is the maximum; inactive = score below 0.9;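 as to AC50: zebrafish embryos with chorions exposed by immersion from 6-8 hpf to 5 dpf with daily renewal; teratogenicity score from eye scoring of death hatching and malformations at 144 hpf; higher score means more developmental defects relative to DMSO baseline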). In a few lines:
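Larvae scored by eye at 144 hpf for death, hatching and malformations after a day in clean Hanks'. Before that, daily-renewed exposure at 80 uM (0.4% DMSO, 26C) from roughly 6-8 hpf through 5 dpf, 4 embryos per chemical.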

Assay [12] is described as follows: Tanguay_ZF_120hpf_BRAI_legacy: (Legacy) Oregon State University Tanguay Lab 120 Hour Post-fertilization zebrafish Assay for Brain Malformation (AID 2283641). In a few lines:
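Brain malformation in Tropical 5D zebrafish was recorded as a binary endpoint after static compound exposure from early development to 120 hpf at 28C. Activity was analysed against DMSO as negative control.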

Assay [13] can be described thus: STM_H9_CystineISnorm_perc: Stemina devTOX quickPredict H9 human embryonic stem cell (hESC)-based Assay for Cystine (CYSS) Metabolite Biomarker, Normalized (AID 2283713; active = hit-call score of the fitted dose curve at least 0.9, where 1 is the maximum; inactive = score below 0.9). In a few lines: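 Secreted cystine was measured by UPLC-HRMS in H9 hESC medium after 72h compound exposure with 24-hourly replenishment. Values are standard-normalized areas relative to 0.1% DMSO.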

The nature of assay [14]: STM_H9_OrnCyssISnorm_ratio: Stemina devTOX quickPredict H9 human embryonic stem cell (hESC)-based Assay for Ornithine (ORN):Cystine (CYSS) Ratio (AID 2283714). In a few lines: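 Undifferentiated H9 hESCs were exposed to compound for 72h with media and chemical replaced every 24h. Final 24-h conditioned media were deproteinized and analysed by UPLC-HRMS. ORN and CYSS peak areas were normalized to C13 internal standards and the ratio taken versus 0.1% DMSO.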

A short description of assay [15]: Tanguay_ZF_120hpf_SOMI_legacy: (Legacy) Oregon State University Tanguay Lab 120 Hour Post-fertilization zebrafish Assay for Somite Malformation (AID 2283647). In a few lines: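 5D WT zebrafish; chorion removed 4 hpf; 1 embryo/well from 6 hpf; static exposure to 120 hpf, 28C, 0.64% DMSO final. Endpoint: somite malformation, binary, brightfield. Mortality excluded.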

Turning to `O=C(O)c1ccccc1C(c1ccc(O)cc1)c1ccc(O)cc1`, the result in [1], in assay [2], in assay [3], in [4], in [5] and in [6] was inactive. The call in [7], in [9], in assay [10] and in assay [11] was inactive. Moreover, in assay [8], the AC50 was 4.26 µM (active).

Regarding `CCCCCCCCCCCCCCCS(=O)(=O)Oc1ccccc1`, the compound was called inactive in assay [1], in [2], in assay [3], in assay [4], in assay [5] and in assay [6]. Also, the outcome in [10] was inactive.

Take `c1ccc2cc3c(ccc4ccccc43)cc2c1`: the AC50 in assay [12] was 48.5 µM (active); in assay [8] it was 22.6 µM (active); in [9] it was 43.8 µM (active); in assay [11], 20.4 µM (active). For the same compound, the outcome in assay [2], in [3], in assay [4], in assay [5], in [6] and in assay [10] was inactive.

In the case of `Oc1cccc(O)c1`, the result in assay [12], in [3], in [5], in assay [7] and in [9] was inactive. In addition, the AC50 in assay [8] is 0.0137 µM (active).

Regarding `CCCCC(CC)COC(=O)CCCCC(=O)OCc1ccccc1` (stereo not given), the result in assay [12], in assay [1], in [2], in assay [4], in assay [5] and in assay [6] was inactive. Moreover, the result in assay [7] and in assay [10] was inactive.

Regarding `COCC(C)O` (stereo not given), the compound was called inactive in assay [12], in [1], in assay [3], in assay [5], in assay [6] and in assay [10]. Further, the compound was called inactive in [11].

As for `CCN(CC)CCNc1ccc(CNC=O)c2sc3ccc(OC)cc3c(=O)c12`, the compound was classed as inactive in assay [12], in assay [2], in [3], in assay [5], in [6] and in [7]. Also, the outcome in assay [10] was inactive. In addition, the AC50 in [8] is 24.9 µM (active); in assay [9] it was 22.1 µM (active); in [11] it was 57.8 µM (active); in assay [13], 2.53 µM (active); in [14], 5.78 µM (active).

Consider `COc1ccc([N+](=O)[O-])cc1N`, for which the compound was classed as inactive in [15], in [1], in [2], in [4], in assay [5] and in [6]. The call in assay [9], in [10], in assay [13] and in [14] was inactive. Also, the AC50 in assay [8] was 3.52 µM (active).

`N#C[C@@H]1CC(F)(F)CN1C(=O)CNC1CC2CCC(C1)N2c1ncccn1` (stereo not given in full): the result in assay [12], in [1], in [2], in [3], in [6] and in [9] was inactive. The result in assay [13] was inactive. Moreover, in [8], the half-maximal activity concentration (AC50) was 36.6 µM (active).
